Screens (PubChem)
Hits are enriched below; roughly 3.5% of the tested compounds scored in any of these assays.
FBW7 activator – FBW7 E3 ligase activators, primary screen, biochemical, AlphaScreen, human; AlphaScreen FBW7–phospho-cyclin E peptide binding, activator screen; normalized activity (activation), % at 26.1 µM; 0.13% of 650,000 active; in the data active = normalized activity above about 1.9%;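 also: purified mutant Fbw7 with reduced substrate affinity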
Target sequence (Q969H0 whole entry, looked up): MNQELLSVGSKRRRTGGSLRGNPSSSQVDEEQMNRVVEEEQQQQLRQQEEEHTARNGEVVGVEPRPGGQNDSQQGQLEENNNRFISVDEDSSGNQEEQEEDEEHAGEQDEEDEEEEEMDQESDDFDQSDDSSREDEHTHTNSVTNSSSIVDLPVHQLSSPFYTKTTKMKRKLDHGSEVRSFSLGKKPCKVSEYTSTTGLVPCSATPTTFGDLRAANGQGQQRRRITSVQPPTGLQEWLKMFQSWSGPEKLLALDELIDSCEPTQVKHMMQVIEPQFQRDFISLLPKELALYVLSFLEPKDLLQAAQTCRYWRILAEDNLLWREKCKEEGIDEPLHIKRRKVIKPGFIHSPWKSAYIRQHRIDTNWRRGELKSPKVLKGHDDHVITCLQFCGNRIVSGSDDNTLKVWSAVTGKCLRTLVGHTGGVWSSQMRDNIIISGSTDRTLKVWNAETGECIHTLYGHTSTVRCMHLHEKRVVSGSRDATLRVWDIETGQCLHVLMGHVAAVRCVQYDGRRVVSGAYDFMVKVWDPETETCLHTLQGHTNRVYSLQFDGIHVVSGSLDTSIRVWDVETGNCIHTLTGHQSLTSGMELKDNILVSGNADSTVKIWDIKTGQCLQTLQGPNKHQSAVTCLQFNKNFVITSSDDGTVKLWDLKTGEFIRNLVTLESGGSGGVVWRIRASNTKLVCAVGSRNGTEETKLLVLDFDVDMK
GPR151 ag – activators of human GPR151, primary screen, cell-based, PathHunter beta-arrestin, luminescence | G-protein coupled receptor 151 (Homo sapiens), Q8TDV0 | PathHunter beta-arrestin GPR151 cells | activation, % at 11.2 µM | 1% of 650,000 active | AID 1508602, 2020; in the data active = activation above about 4.9%
TEAD-YAP block – TEAD-YAP interaction inhibition, primary screen, TEAD-YAP interaction inhibitor project, luminescence, HEK-TIYL cells | 1.4% of 640,000 active | TEAD-Gal4/YAP UAS-luciferase luminescence | inhibition, % at 9.12 µM; in the data active = inhibition above about 32%
MITF primary – MITF inhibitors, primary screen, biochemical, AlphaScreen, human | AID 1259374, 2018 | 0.91% of 650,000 active | AlphaScreen MITF homodimerization, bead proximity signal | inhibition, % at 2.6 µM; in the data active = inhibition above about 50%
MITF inh conf – MITF inhibitors, retest of hits, confirmation, biochemical, AlphaScreen, triplicate. AlphaScreen MITF homodimerization, biotin/His-MITF beads. shares compounds with MITF primary. inhibition, % at 2.6 µM. 16% of 4,700 active;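 active = inhibition above a cutoff derived from the DMSO control wells, cut at about 28% in these data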;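 also: inhibitors lower the bead chemiluminescence by keeping MITF from dimerizing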
AlphaScreen DR – AlphaScreen optical interference compounds, dose response, counter-screen, biochemical, HTS; AlphaScreen optical interference counterscreen, cell-free; IC50, µM; AID 1259373, 2018; 6% of 480 active; shares compounds with MITF primary; call rule not given here
AlphaScreen intf2 – AlphaScreen optical interference compounds, counter-screen for MITF inhibitor project, biochemical, triplicate | shares compounds with MITF primary | LysRS AlphaScreen counterscreen, signal interference | inhibition, % at 2.6 µM | 7.6% of 4,700 active | AID 1259376, 2018;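 active = inhibition above a cutoff derived from the DMSO control wells, cut at about 30% in these data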
Numbers stand for hits; - = inactive; . = no result given.

SMILES	FBW7 activator	GPR151 ag	TEAD-YAP block	MITF primary	MITF inh conf	AlphaScreen intf2	others
N#Cc1cc(C(=O)c2cc(F)ccc2O)cn(-c2ccc(SC(F)F)cc2)c1=O	-	-	-	-	.	.
CCSc1nc2sccn2c(=O)c1C(=O)NCc1ncc(C(F)(F)F)cc1Cl	-	-	-	-	.	.
COc1ccccc1NC(=O)N1CCCC1C(=O)NCc1ccccc1Cl (stereo not given)	-	-	-	73.0	-	-
O=C(O)c1ccc(-c2cnn(-c3ccccc3)c2)nc1	-	-	-	-	.	.
COCCN(CCOC)S(=O)(=O)c1ccc(C(=O)Nc2nc(-c3ccc(OC)cc3)cs2)cc1	-	-	-	-	.	.
CC(=O)Nc1cccc(NS(=O)(=O)c2c(C)cc(C)cc2C)c1	-	-	-	-	.	.
COc1ccc(CN2CCN(CCCc3ccccc3)CC2)cc1OC	-	-	-	59	-	-
Cc1c(NC(=S)NC(=O)c2cc3ccccc3o2)cccc1-c1nc2ncccc2o1	-	-	-	-	.	.
O=[N+]([O-])c1ccc(S(=O)(=O)N2CCN(Cc3cccc(Cl)c3)CC2)cc1	-	-	-	64	-	-
COc1ccc(S(=O)(=O)N(CC(=O)N2CCN(c3ccccc3)CC2)c2ccc(Cl)cc2)cc1	-	-	-	-	.	.
Cc1ccc(OCCN2CC(C)OC(C)C2)c([N+](=O)[O-])c1 (stereo not given)	-	-	-	76	-	-
CCCCSc1nnc2c(n1)OC(C1CC3C(=CCCC3(C)C)CC1C)Nc1ccccc1-2 (stereo not given)	-	-	-	-	.	.
COCCNC(=S)NNC(=O)c1cc(Cl)ccc1OC	-	-	-	63	-	-
O=C(NCCc1ccccc1)c1ccc(Br)cc1	-	-	-	-	.	.
COc1cc(CN2CCN(Cc3ccc(F)cc3)CC2)cc2c1OCO2	-	-	-	76	-	-
COc1ccc(OC)c(CN2CCN(S(=O)(=O)c3ccc(F)cc3)CC2)c1	-	-	-	58.1	-	-
CC(=O)Nc1cc(-c2ccc(Cl)cc2)nn1-c1ccccc1	-	-	-	81	-	-
COC(=O)c1ccc(C)c(NS(=O)(=O)c2ccc(F)cc2)c1	-	-	-	-	.	.
NC(=O)COC(=O)c1ccc(S(=O)(=O)N2CCCc3ccccc32)cc1	-	-	-	-	.	.
NC(=O)COC(=O)/C(=C/c1ccco1)n1nnnc1-c1ccccc1	-	-	-	-	.	.
Clc1cccc(CN2CCN(Cc3ccco3)CC2)c1	-	-	-	72	-	-
O=C1CCCN1CCCNc1nc(NCCCN2CCCC2=O)c2ncn(-c3ccccc3)c2n1	-	-	-	-	.	.
CCn1c2ccccc2c2cc(CN3CCN(Cc4ccccc4[N+](=O)[O-])CC3)ccc21	-	-	-	65	-	-
COc1ccc(N(C2=NCCCS2)S(=O)(=O)c2ccc(OC)cc2)cc1	-	-	-	56	-	-
CN=c1scc(C)n1/N=C/c1ccc(O)c(O)c1O	-	-	-	-	.	.
SMILES	FBW7 activator	GPR151 ag	TEAD-YAP block	MITF primary	MITF inh conf	AlphaScreen intf2	others
COc1ccc(NC(=O)N(CCCO)Cc2cc3cccc(C)c3[nH]c2=O)cc1	-	-	-	-	.	.
Cc1c(N=Nc2ccc([N+](=O)[O-])cc2S(=O)(=O)O)co[n+]1[O-]	-	-	-	-	.	.
CC(C)(C)c1ccccc1OCCCN1CCNCC1	-	-	-	59.8	-	-
O=[N+]([O-])c1ccccc1S(=O)(=O)N1CCN(Cc2ccsc2)CC1	-	-	-	-	.	.
CCN1CCc2c(sc(NC(=S)NC(=O)/C=C/c3ccco3)c2C(N)=O)C1	-	-	-	77.5	78.9	-	AlphaScreen DR=-
COc1ccccc1NC(=O)CNCCCN1CCOCC1	-	-	-	61	-	-
CC1CN(CCCOc2ccc(Br)cc2Cl)CC(C)O1 (stereo not given)	-	-	-	58	-	-
O=C(/C=C/c1ccco1)N1CCN(Cc2nc3ccccc3n2Cc2ccccc2)CC1	-	-	-	60	-	-
CN1CCN(C(=O)C2CCCN(S(=O)(=O)N3CCCCC3)C2)CC1 (stereo not given)	-	-	-	65	-	-
CCCCn1c(SCC(=O)Nc2ccccc2OC)nc2ccsc2c1=O	-	-	-	57.6	-	-
Cn1c(-c2ccc(F)cc2)cnc1NCc1cccc([N+](=O)[O-])c1	-	-	-	59	-	-
O=C(NC1CCC(C(=O)O)CC1)c1ccc([N+](=O)[O-])cc1 (stereo not given)	-	-	-	-	.	.
COC(=O)c1ccccc1NC(=O)CSc1nnc(NC(=O)C2CCC2)s1	-	-	-	-	.	.
COC(=O)c1c(NC(=O)C2=C(C)C(=O)OC23CCCCC3)sc(C)c1C	-	-	-	-	.	.
CCOc1cc(CN2CCN(C3CCCCCC3)CC2)ccc1OC	-	-	-	55	-	-
Cc1ccc(CN2CCN(CCCc3ccccc3)CC2)cc1	-	-	-	66	-	-
O=C(NCc1ccccc1)c1ccnc(Nc2ccc(N3CCOCC3)cc2)c1	-	-	-	-	.	.
CC1CCC(N2CCN(Cc3cccc(F)c3)CC2)CC1 (stereo not given)	-	-	-	54	-	-
CC1CCN(C(CNCC(O)COc2ccccc2)c2cccs2)CC1 (stereo not given)	-	-	-	69.7	-	-
CCC[C@@H]1NC(=O)[C@H]2CN(C(=O)NCc3ccccc3)CCN2C1=O	-	-	-	75.0	71.0	-	AlphaScreen DR=-
COc1ccc(OC)c(CN2CCN(Cc3ccc(C(F)(F)F)cc3)CC2)c1	-	-	-	78.5	-	-
COc1ccccc1C(=O)NC(=S)Nc1ccc2[nH]c(=O)[nH]c2c1	-	-	-	-	.	.
COCCNC(=O)CSc1ncnc2c1cnn2-c1cccc(Cl)c1	-	-	-	-	.	.
N#Cc1c(NC(=O)CCc2ccccc2)sc2c1CCCCCC2	-	-	-	-	.	.
COc1ccc(CN(C)CCN(C)C)cc1OC	-	-	-	-	.	.
CC1CCCC(N2CCN(Cc3ccc(Cl)cc3)CC2)C1 (stereo not given)	-	-	-	72.7	-	-
